Assay [1] is described as follows: Primary qHTS for inhibitors of SARS-S pseudo-typed particle cell entry (AID 1479145). Further: nearly all actives have a fitted effect of over 45% in size. On activity change, negative = inhibition: on the % scale 0 is the no-effect control and ±100 the full control effect. As to conditions: outcome: dose series up to 57.1 µM unless noted. Background: Quantitative high-throughput screening tests each substance at several concentrations.
A short description of assay [2]: Primary qHTS for Huh7 cytotoxicity: counterscreen for inhibitors of MERS-S pseudotyped particle cell entry (AID 1479147). On activity change, negative = cytotoxicity: on the % scale 0 is the no-effect control and ±100 the full control effect. As to conditions: outcome: dose series up to 57.1 µM unless noted.
Assay [3] in a line: Primary qHTS for inhibitors of MERS-S pseudo-typed particle cell entry (AID 1479149). Further: nearly all actives have a fitted effect of over 60% in size. On activity change, negative = inhibition: on the % scale 0 is the no-effect control and ±100 the full control effect. As to conditions: outcome: dose series up to 57.1 µM unless noted.
Assay [4] is described as follows: Primary qHTS for Vero E6 cytotoxicity: counterscreen for inhibitors of SARS-S pseudo-typed particle cell entry (AID 1479150). On activity change, negative = cytotoxicity: on the % scale 0 is the no-effect control and ±100 the full control effect. As to conditions: outcome: dose series up to 57.1 µM unless noted.
Assay [5] is described as follows: Cytotoxicity counterscreen for inhibitors of SARS-CoV-2 cell entry (AID 1645845). Further: nearly all actives have a fitted effect of over 50% in size. As to conditions: outcome: dose series up to 57.1 µM unless noted. In a few lines: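 48 h compound treatment (after 1 h preincubation), HEK293-ACE2 cells, 37 C/5% CO2; ATP luminescence endpoint; normalized to cell wells and media blanks.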
The nature of assay [6]: Primary qHTS to identify inhibitors of SARS-CoV-2 cell entry (AID 1645846). Further: nearly all actives have a fitted effect of over 45% in size. As to conditions: SARS-CoV-2 pseudovirus cell entry assay, luminescence; activity change, negative = inhibition: at 57.1 µM (top of the series) unless noted. In a few lines:
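Data are normalized to wells receiving SARS-CoV-2-S pseudoparticles and those given bald particles. Entry signal was luciferase luminescence in stable hACE2 Expi293F cells, 48 hr post-infection, after 1 hr compound pretreatment.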

Inconclusive results are not listed. Calls of active or inactive are those of the source. The call rests on the fitted dose curve. Bridge positions count the residues as written; N and C are the ends. Square brackets hold non-standard residues; d marks the D form. Peptide text beside a SMILES is read from it. * marks the point of attachment. Octanoyl(6-Me) = CCC(C)CCCCC(=O)*; Dab = NCC[CH](N)C(=O)O

On to `O=S(=O)(O)Oc1ccc(C(c2ccc(OS(=O)(=O)O)cc2)c2ccccn2)cc1`, for which the Potency result in assay [1], in assay [2], in assay [3], in assay [4], in assay [5] and in assay [6] was “inactive” each time.
For the compound `NC[C@@H]1O[C@H](O[C@H]2[C@@H](O)[C@H](O[C@@H]3[C@@H](O)[C@H](N)C[C@H](N)[C@H]3O[C@H]3O[C@H](CO)[C@@H](O)[C@H](O)[C@H]3N)O[C@@H]2CO)[C@H](N)[C@@H](O)[C@@H]1O`, the activity change, negative = inhibition in assay [1] was -8.64% [at 0.573 µM] (inactive). Also, the outcome is “inactive [at 0.573 µM]” in assay [2], “inactive [at 0.573 µM]” in assay [3] and “inactive [at 0.702 µM]” in assay [6]. Moreover, the activity change, negative = cytotoxicity in assay [4] is -20.5% [at 0.573 µM] (inactive); in assay [5] it was -2.38% [at 0.702 µM] (inactive).
`CC(C)(C)CC(=O)OCC(=O)[C@@]12OC(C)(C)O[C@@H]1C[C@H]1[C@@H]3CCC4=CC(=O)C=C[C@]4(C)[C@@]3(F)[C@@H](O)C[C@@]12C`: the Potency entry in assay [1], in assay [2], in assay [3], in assay [4] and in assay [5] was “inactive” throughout. Besides, in assay [6], the activity change, negative = inhibition is -18.4%.
`NCc1ccccc1CC(=O)N[C@@H]1C(=O)N2C(C(=O)O)=C(CSc3nnnn3CC(=O)O)CS[C@H]12`: the Potency entry in assay [1], in assay [2], in assay [3], in assay [4] and in assay [5] was “inactive” each time. Also, in assay [6], the activity change, negative = inhibition was -25.4%.
With `CCCCCCCCCC(=O)OCCN1CCN(CC/C=C2/c3ccccc3Sc3ccc(Cl)cc32)CC1`, the Potency entry in assay [1], in assay [2], in assay [3], in assay [4] and in assay [5] was “inactive” throughout. Also, in assay [6], the activity change, negative = inhibition is -15%.
For the compound `O=C(O)CCCN1CCC(O[C@@H](c2ccc(Cl)cc2)c2ccccn2)CC1`, the Potency result in assay [1], in assay [2], in assay [3], in assay [4] and in assay [5] was “inactive” each time. For the same compound, the activity change, negative = inhibition in assay [6] was -17.2%.
As to `CCOC(=O)O[C@]1(C(=O)COC(=O)CC)CC[C@H]2[C@@H]3CCC4=CC(=O)C=C[C@]4(C)[C@H]3[C@@H](O)C[C@@]21C`, the Potency entry in assay [1], in assay [2], in assay [3], in assay [4], in assay [5] and in assay [6] was “inactive” each time.
In the case of `COC(=O)CCC[N+](C)(C)C`, the Potency entry in assay [1], in assay [2], in assay [3], in assay [4] and in assay [5] was “inactive” in each case. The activity change, negative = inhibition in assay [6] was -38.5%.
Regarding `OC[C@@H](O)C(O)[C@H](O)CO`, the Potency entry in assay [1], in assay [2], in assay [3], in assay [4] and in assay [5] was “inactive” throughout. Besides, in assay [6], the activity change, negative = inhibition is 2.94%.
Regarding `CCC(=O)OCC(=O)[C@@]1(OC(=O)CC)[C@@H](C)C[C@H]2[C@@H]3CCC4=CC(=O)C=C[C@]4(C)[C@@]3(F)[C@@H](O)C[C@@]21C`, the Potency entry in assay [1], in assay [2], in assay [3], in assay [4], in assay [5] and in assay [6] was “inactive” throughout.
Turning to `Cc1ccc(/C=C2\C(=O)C3(C)CCC2C3(C)C)cc1` (configuration not stated), the Potency entry in assay [1], in assay [2], in assay [3], in assay [4], in assay [5] and in assay [6] was “inactive” each time.
With `C[C@]12CCC(=O)C=C1CC[C@@H]1[C@@H]2[C@@H](O)C[C@@]2(C)[C@H]1CC[C@]2(O)C(=O)COP(=O)(O)O`, the Potency entry in assay [1], in assay [2], in assay [3], in assay [4] and in assay [5] was “inactive” throughout. Further, the activity change, negative = inhibition in assay [6] is 2.63% [at 27.1 µM].
As for `CCC(C)CCCCC(=O)NC(CCN)C(=O)NC(C(=O)NC(CCN)C(=O)NC1CCNC(=O)C(C(C)O)NC(=O)C(CCN)NC(=O)C(CCN)NC(=O)C(CC(C)C)NC(=O)C(Cc2ccccc2)NC(=O)C(CCN)NC1=O)C(C)O` (configuration not stated) ({Octanoyl(6-Me)}-[Dab]T[Dab][Dab][Dab]FL[Dab][Dab]T; lactam 4-C; configuration not given here), the Potency entry in assay [1], in assay [2], in assay [3], in assay [4] and in assay [5] was “inactive” in each case. In assay [6], the activity change, negative = inhibition is -13.5% [at 27.1 µM].
`Cc1oc(=O)oc1COC(=O)N1CC[C@@H](N2CC/C(=C\C3=C(C(=O)O)N4C(=O)[C@@H](NC(=O)/C(=N/O)c5nsc(N)n5)[C@H]4SC3)C2=O)C1`: the Potency entry in assay [1], in assay [2], in assay [3], in assay [4] and in assay [5] was “inactive” throughout. Also, the activity change, negative = inhibition in assay [6] is -27.9%.
As to `O=S(=O)(O)CC(S)CS` (configuration not stated), the Potency result in assay [1], in assay [2], in assay [3], in assay [4], in assay [5] and in assay [6] was “inactive” throughout.
Turning to `C[C@@H](O)[C@H]1C(=O)N2C(C(=O)[O-])=C(SC3Cn4cnc[n+]4C3)[C@H](C)[C@H]12` (some centres not stated), the activity change, negative = inhibition in assay [1] was -18.9% [at 11.4 µM] (inactive); in assay [3] it was -3.17% [at 11.4 µM] (inactive); in assay [6], -12.2% [at 11.3 µM]. Besides, the outcome in assay [2] is “inactive [at 11.4 µM]”; in assay [5] it was “inactive [at 11.3 µM]”. Also, in assay [4], the activity change, negative = cytotoxicity is 4.16% [at 11.4 µM] (inactive).
Turning to `CO[C@H]1/C=C\O[C@@]2(C)Oc3c(C)c(O)c4c(O)c(c(/C=N/N5CCN(C6CCCC6)CC5)c(O)c4c3C2=O)NC(=O)/C(C)=C\C=C/[C@H](C)[C@H](O)[C@@H](C)[C@@H](O)[C@@H](C)[C@H](OC(C)=O)[C@@H]1C`, the Potency result in assay [1], in assay [2], in assay [3], in assay [4], in assay [5] and in assay [6] was “inactive” throughout.
For the compound `CCOC(=O)CN[C@@H](C(=O)N1CC[C@H]1C(=O)NCc1ccc(/C(N)=N/O)cc1)C1CCCCC1`, the Potency entry in assay [1], in assay [2], in assay [3], in assay [4] and in assay [5] was “inactive” in each case. Moreover, in assay [6], the activity change, negative = inhibition was -19.7%.
As for `Cc1ncc(C[n+]2csc(CCOP(=O)(O)OP(=O)(O)O)c2C)c(N)n1`, the outcome in assay [1], in assay [2] and in assay [3] was “inactive [at 0.573 µM]” in each case. The activity change, negative = cytotoxicity is -14.9% [at 0.573 µM] (inactive) in assay [4] and 3.84% [at 0.702 µM] (inactive) in assay [5]. Also, in assay [6], the activity change, negative = inhibition was -1.65% [at 0.702 µM].
Regarding `C[C@@H](O)[C@H]1C(=O)N2C(C(=O)O)=C(S[C@@H]3CN[C@H](C(=O)Nc4cccc(C(=O)O)c4)C3)[C@H](C)[C@H]12`, the Potency result in assay [1], in assay [2], in assay [3], in assay [4] and in assay [5] was “inactive” in each case. Besides, the activity change, negative = inhibition in assay [6] was found to be 0.84%.
With `CN1CCc2nc(C(=O)N[C@@H]3C[C@@H](C(=O)N(C)C)CC[C@@H]3NC(=O)C(=O)Nc3ccc(Cl)cn3)sc2C1`, the Potency result in assay [1], in assay [2], in assay [3], in assay [4] and in assay [5] was “inactive” throughout. In assay [6], the activity change, negative = inhibition was -19.9%.
As for `Nc1c(CC(=O)O)cccc1C(=O)c1ccccc1`, the Potency result in assay [1], in assay [2], in assay [3], in assay [4], in assay [5] and in assay [6] was “inactive” each time.

The values are drawn from PubChem BioAssay (NCATS).
